Giardia FBPA inh: Giardia lamblia aldolase inhibition; A8B2U2; purified Giardia FBPA; Potency, µM (titrated, usually from 59.6 µM), for inactives: at the top dose activity, negative = inhibition, hits mostly inhibitors; 0.71% of 290,000 active; AID 2451; further: nearly all actives have a fitted effect of over 55% in size
Target sequence (A8B2U2 whole entry, looked up): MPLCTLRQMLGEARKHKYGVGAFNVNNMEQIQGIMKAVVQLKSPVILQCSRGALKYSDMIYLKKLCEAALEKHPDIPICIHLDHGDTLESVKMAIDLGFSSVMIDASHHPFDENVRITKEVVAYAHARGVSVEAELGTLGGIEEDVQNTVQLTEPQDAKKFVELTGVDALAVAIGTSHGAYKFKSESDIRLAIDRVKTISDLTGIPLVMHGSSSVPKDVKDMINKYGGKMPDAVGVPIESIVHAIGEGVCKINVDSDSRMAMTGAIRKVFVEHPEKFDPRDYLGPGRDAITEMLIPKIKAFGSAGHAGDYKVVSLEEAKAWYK
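40 nM FBPA preincubated 10 min at RT with compound (up to 57.5 uM final), then substrate plus GAPDH/TPI/NAD/arsenate coupling and diaphorase/resazurin added. Fluorescence read after 20 min at RT, 525/598 nm.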
RE007 growth inh: less growth of the S. pombe RE007 Vpr strain | AID 651644 | 0.21% of 360,000 active | S. pombe RE007 Vpr strain, BacTiter-Glo ATP luminescence, 24 h | Potency, µM (series often up to 92.2 µM), inactives show top-dose activity change, negative = less growth, usual class: inhibitors; active means well fitted falling curve with a large enough effect; inconclusive means small, poorly fitted or top-dose-only effect; inactive means no such curve, though single readings can be large or run the other way; further: nearly all actives have a fitted effect of over 50% in size
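Fission yeast strain RE007, carrying one chromosomally integrated HIV-1 vpr copy, was seeded at OD 0.01 in PMG+AL medium with 23 nL pinned compound. After 24 h at 30 °C and 99% humidity, viability was read by BacTiter-Glo luminescence.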
Sm TGR block: S. mansoni TGR enzyme inhibition. Q962Y6. purified TGR, DTNB reduction, TNB absorbance 405 nm. Potency, µM (top dose mostly 114 µM), for the others: at the highest dose activity change, negative = inhibition, usual class: inhibitors. 3% of 360,000 active. AID 485364; further: nearly all actives have a fitted effect of over 60% in size
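Kinetic colorimetric format: TGR-catalysed, NADPH-driven DTNB reduction monitored via TNB absorbance. Enzyme dispensed at 20 nM; compound exposure 15 min at room temperature before reaction start.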
AmpC inh no detg: AmpC beta-lactamase inhibition without detergent | P00811 | AmpC nitrocefin hydrolysis, absorbance 480 nm, 0.0001% Triton | Potency, µM (doses to about 57.1 µM), for inactives: top-dose activity change, negative = inhibition, hits mostly inhibitors | 0.52% of 330,000 active | AID 485341;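 further: plate controls were no compound for no effect and no enzyme for full effect; nearly all actives have a fitted effect of over 20% in size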
Target sequence (P00811 whole entry, looked up): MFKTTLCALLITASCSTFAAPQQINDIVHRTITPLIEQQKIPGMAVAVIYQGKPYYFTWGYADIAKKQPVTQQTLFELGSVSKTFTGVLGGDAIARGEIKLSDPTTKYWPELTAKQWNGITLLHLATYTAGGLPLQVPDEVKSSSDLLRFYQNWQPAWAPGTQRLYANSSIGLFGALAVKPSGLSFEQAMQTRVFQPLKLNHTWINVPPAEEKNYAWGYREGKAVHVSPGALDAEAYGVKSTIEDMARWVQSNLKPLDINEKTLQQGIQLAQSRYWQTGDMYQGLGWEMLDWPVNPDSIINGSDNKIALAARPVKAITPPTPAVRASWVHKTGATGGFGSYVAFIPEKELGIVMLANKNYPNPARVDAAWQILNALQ
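AmpC (5.3 nM in the dispensed reagent) in 20 mM phosphate pH 7.0 with 0.01% (detergent screen) or 0.0001% Triton X-100 was preincubated with compounds for 15 min at room temperature. Nitrocefin was then added from an 800 uM solution, and hydrolysis was followed at 480 nm.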
AmpC detergent: blocks E. coli AmpC beta-lactamase in detergent assay; P00811; AmpC hydrolysis of nitrocefin, absorbance 480 nm, 0.01% Triton; Potency, µM (doses to about 114 µM), for inactives: at the top dose activity change, negative = inhibition, actives largely listed as inhibitors; 0.041% of 370,000 active;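 further: 0% = no-compound wells and -100% = no-enzyme wells; nearly all actives have a fitted effect of over 25% in size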
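AmpC (5.3 nM in the dispensed reagent) in 20 mM phosphate pH 7.0 with 0.01% (detergent screen) or 0.0001% Triton X-100 was preincubated with compounds for 15 min at room temperature. Nitrocefin was then added from an 800 uM solution, and hydrolysis was followed at 480 nm.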
* marks the source's active call; other numbers are inactive results; ? = inconclusive; nt = no result shown. An excerpt weighted towards active compounds, which were near 3.4% of everything screened. Unless noted, the call rests on the fitted dose curve; in most records, active means well fitted curve in the direction sought with a large enough effect; inconclusive means small, poorly fitted or top-dose-only effect, or another doubt; inactive means no such curve, though single readings can be large; an effect the other way counts as inactive or inconclusive. Unless noted, on the % scale 0 is the no-effect control and ±100 the full control effect; potency means the concentration at half of the fitted maximal effect.

SMILES	Giardia FBPA inh	RE007 growth inh	Sm TGR block	AmpC inh no detg	AmpC detergent
COc1ccccc1-n1c(O)c(/C=N/NC(=S)Nc2ccccc2)c(=O)[nH]c1=S	?	4.6%	11.2µM*	-46.2%	3.5%
COc1ccc(NC(=O)Cn2nc(Cc3cccnc3)c3ccccc3c2=O)cc1OC	2.9%	12.3%	0.6%	2.82µM*	?
CNC(=O)Oc1ccc2c(c1)[C@]1(C)CCN(C)[C@@H]1N2C	?	0.0%	0.0%	-22.5%	-16.0%
Cc1cc(/C=C2\C(=O)NC(=O)N(c3ccc(Cl)cc3)C2=O)c(C)n1-c1cccc(C(=O)O)c1	-16.4%	8.1%	7.08µM*	-27.5%	-0.5%
O=C(CSc1nnc(Cc2ccccc2)n1Cc1ccco1)NC12CC3CC(CC(C3)C1)C2	-0.4%	-0.4%	-7.3%	-3.8%	3.1%
C[C@H](CO)N1C[C@H](C)[C@@H](CN(C)S(=O)(=O)c2ccc(Cl)cc2)OCc2cnnn2CCCC1=O	nt	-9.5%	nt	nt	nt
O=C(NC(n1ccc(=O)[nH]c1=O)C(Cl)(Cl)Cl)C12CC3CC(CC(C3)C1)C2 (stereo not given)	8.9%	-18.9%	39.8µM*	-29.3%	-11.5%
COc1ccc(/C=N/N=C2/CC(C)(C)Cc3n[nH]c(=O)cc32)cc1	?	-2.6%	12.6µM*	-15.7%	-2.2%
O=C(C1CC1)N1CCc2sccc2C1c1ccc(Cl)cc1 (stereo not given)	0.8%	3.1%	0.5%	-19.1%	2.0%
Cc1cccc(C(CC(=O)N2CCCCC2)c2ccccc2)c1O (stereo not given)	5.2%	15.6%	28.2µM*	-11.9%	-9.7%
CC(C)C1=Nc2cccc3cccc(c23)N1	?	8.4%	0.9%	-8.4%	-7.0%
CCOC(=O)c1c(-c2ccc(C)o2)csc1NC(=O)CN1CCC(C(N)=O)CC1	-25.4%	1.7%	14.1µM*	155.1%	0.8%
CCOc1ccc(NC2C=CS(=O)(=O)C2)cc1 (stereo not given)	?	0.4%	28.2µM*	-19.4%	-5.4%
CCC1S/C(=N/N=C/c2ccco2)N(c2ccc(F)cc2)C1=O (stereo not given)	3.0%	-28.8%	-2.3%	-12.7%	?
COC(=O)C1=C(C)NC(=O)/C1=C\c1cc(C)n(-c2c(C)cccc2C)c1C	?	-10.4%	-34.4%	-8.5%	?
Cc1ccc(-n2nc3c(c2NC(=O)CC(C)C)CS(=O)C3)cc1 (stereo not given)	0.5%	3.6%	50.1µM*	-30.9%	-12.8%
COC(=O)C1=C(C)NC(=O)/C1=C\c1cc(C)n(-c2ccccc2C)c1C	-24.1%	15.8µM*	-22.4%	-8.7%	-7.1%
Cc1ccc2sc(NNC(=O)c3cc(=O)c4ccccc4o3)nc2c1C	22.3µM*	-15.4%	-3.8%	-46.6%	5.8%
COc1ccc2[nH]c(C)c(CCN(Cc3cccs3)C(=S)Nc3cccc(F)c3)c2c1	?	-2.6%	?	44.7µM*	2.6%
Nc1ccccc1C#CC(=O)c1ccccc1	3.7%	nt	0.501µM*	-23.3%	-5.7%
COc1cccc(-c2nc(CS(=O)(=O)CC(=O)Nc3ccccc3C)c(C)o2)c1	0.4%	-3.4%	-31.3%	-1.8%	-5.3%
Cc1[nH]c(=O)[nH]c1C(=O)CCCCC(=O)OCC(=O)Nc1ccccn1	1.6%	-12.4%	4.4%	-10.1%	-3.4%
Cn1c(-c2ccc(S(=O)(=O)N3CCCC3)cc2)csc1=Nc1ccc(Cl)c(Cl)c1	nt	nt	8.91µM*	nt	10.8%
CN(CC(=O)NC(=O)NC1CCCCC1)Cc1ccccc1	nt	-8.6%	-12.5%	-6.6%	-0.8%
CCCOc1ccc(-c2nc(N3CCN(C)CC3)c3ccccc3n2)cc1	6.0%	-10.8%	2.2%	159.0%	?
SMILES	Giardia FBPA inh	RE007 growth inh	Sm TGR block	AmpC inh no detg	AmpC detergent
CC(=O)Oc1ccccc1C(=O)C=Cc1cccc([N+](=O)[O-])c1	nt	25.1µM*	nt	nt	nt
CCCCCCC[n+]1ccc(-c2cc[n+](CCCCCCC)cc2)cc1	-8.6%	6.31µM*	-25.9%	33.9%	-11.0%
Cc1nc(SCC(=O)N2CCCCCC2)c2c(=O)n(C)c(=O)n(CC(C)C)c2n1	nt	1.2%	nt	nt	nt
N#Cc1c(N)n(-c2ccccc2N)c2nc3ccccc3nc12	-10.7%	13.6%	44.7µM*	1.9%	-6.4%
COc1ccc(-c2sc3ccccc3c2C#CC2(O)CCCCC2)cc1	2.3%	-11.7%	-20.9%	-2.9%	1.8%
CN1CCc2nc(SCc3ccccc3Br)c(C#N)cc2C1	-17.0%	-21.0%	22.4µM*	31.9%	6.8%
Cc1ccc(C2=NO[C@@](CC(=O)O)(C(=O)Nc3ccc4c(c3)OCCO4)C2)cc1	-18.8%	3.3%	14.1µM*	-21.2%	-3.5%
CN(C(=O)COC(=O)c1cccc(S(=O)(=O)N2CCOCC2)c1)C1CCS(=O)(=O)C1 (stereo not given)	nt	-11.5%	0.6%	-0.2%	?
COC(=O)C1=C(C)NC(=O)NC1c1cn(-c2ccccc2)nc1-c1ccc(OC)c(Cl)c1 (stereo not given)	nt	nt	2.2%	nt	1.6%
CCOC(=O)C(=Cc1ccc(Br)cc1)C(=O)OCC	-15.1%	?	3.55µM*	-11.3%	-16.6%
Cc1cccc(CSc2nc3c(cc2C#N)CN(C)CC3)c1	-1.3%	12.0%	-30.7%	79.0%	-2.0%
C=CCN1C(=O)C(Cc2ccc(F)cc2)S/C1=N/N=C/c1ccco1 (stereo not given)	0.2%	14.1%	-2.3%	-20.0%	?
COc1cc(C(Nc2ccccn2)c2ccc3ccc(C)nc3c2O)cc(OC)c1O (stereo not given)	-4.7%	15.6%	0.355µM*	49.9%	-7.1%
Cc1cccc2c1=NC(=O)/C(=C/c1c(O)[nH]c(=O)[nH]c1=O)C=2	0.2%	10.4%	35.5µM*	-1.3%	-14.2%
COc1ccc(C(CNC(=O)c2cc(C)on2)N(C)C)cc1 (stereo not given)	-7.7%	7.3%	1.8%	88.7%	-3.5%
Cn1cnc([N+](=O)[O-])c1Sc1ncnc2nc[nH]c12	1.6%	-6.5%	10µM*	-6.3%	4.5%
O=C1c2ccccc2-c2onc3ccc(N4CCCC4)c1c23	?	?	17.8µM*	104.6%	0.6%
N#Cc1ccc(/C=C/C(=O)c2ccccc2)cc1	-4.3%	nt	8.91µM*	-14.8%	8.3%
